Results on 16 compounds are retold here after PubChem BioAssay (EPA / NIEHS).

Each structure is given as a SMILES string. Active and inactive are the calls of the source. Rule for the calls: active = hit-call score of the fitted dose curve at least 0.9, where 1 is the maximum; inactive = score below 0.9.

Read-out in test [1]: Human Leukocyte Antigen - DR isotype (HLADR), HLA-DRA (gene 3122)
Put plainly: BSK_BE3C_HLADR: BioMAP Diversity Plus: BE3C Assay for Human Leukocyte Antigen - DR isotype (HLADR) Biomarker Activity (AID 2283032). Conditions: primary human bronchial epithelial cells; actives raise or lower the signal. The procedure, abridged: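 Primary human bronchial epithelial cells (BE3C); 24 h chemical exposure; HLA-DR by ELISA; bidirectional curve fit vs DMSO baseline.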

Read-out in test [2]: Vascular cell adhesion molecule 1 (VCAM1), VCAM1 (gene 7412)
Put plainly: BSK_4H_VCAM1: BioMAP Diversity Plus: 4H Assay for Vascular cell adhesion molecule 1 (VCAM1) Biomarker Activity (AID 2283033).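 For outcome: cell-surface VCAM-1 protein measured by ELISA.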 Conditions: primary human endothelial cells (HUVEC); actives raise or lower the signal. In short, it runs like this:
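HUVEC, 24 h post-dose; VCAM-1 by ELISA. Bidirectional curve fit vs DMSO baseline. Parallel SRB total-protein stain (0.1% SRB after 10% TCA fixation, 560 nm) for cytotoxicity.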

Read-out in test [3]: Interferon-gamma inducible Protein 10 (IP10), CXCL10 (gene 3627)
Put plainly: BSK_BE3C_IP10: BioMAP Diversity Plus: BE3C Assay for Interferon-gamma inducible Protein 10 (IP10) Biomarker Activity (AID 2283034). The settings on record: primary human bronchial epithelial cells; actives raise or lower the signal. In short, it runs like this:
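ELISA readout of IP-10 in BE3C system: primary human bronchial epithelial cells, 24 h post-dosing; bidirectional curve fit vs DMSO baseline.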

Read-out in test [4]: Monokine induced gamma interferon (MIG), CXCL9 (gene 4283)
The test is described as follows: BSK_BE3C_MIG: BioMAP Diversity Plus: BE3C Assay for Monokine induced gamma interferon (MIG) Biomarker Activity (AID 2283035).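 For outcome: MIG protein measured by ELISA in BE3C cultures after 24 h of dosing.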 The settings on record: primary human bronchial epithelial cells; actives raise or lower the signal. The procedure, abridged:
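hu bronchial epithelial 1° cells, 24 h cpd; MIG by ELISA; bidirectional fit, DMSO = baseline.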

Read-out in test [5]: Transforming growth factor beta 1 (TGFb1), TGFB1 (gene 7040)
The test is described as follows: BSK_BE3C_TGFb1: BioMAP Diversity Plus: BE3C Assay for Transforming growth factor beta 1 (TGFb1) Biomarker Activity (AID 2283036;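 for outcome: TGF-b1 protein level measured by ELISA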). Conditions: primary human bronchial epithelial cells; actives raise or lower the signal. The procedure, abridged: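 Read-out: ELISA for TGF-b1 in primary human bronchial epithelial cultures, 24 h post-dose. Bidirectional curve fitting vs DMSO control; gain or loss of signal both scored.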

Read-out in test [6]: Plasminogen activator inhibitor-1 (PAI1), SERPINE1 (gene 5054)
The test is described as follows: BSK_BE3C_PAI1: BioMAP Diversity Plus: BE3C Assay for Plasminogen activator inhibitor-1 (PAI1) Biomarker Activity (AID 2283037). Conditions: primary human bronchial epithelial cells; actives raise or lower the signal. In short, it runs like this:
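ELISA read-out of PAI-1 from human bronchial epithelial primary cells, 24 h post-dosing; bidirectional curve fit vs DMSO baseline, gain or loss of signal scored.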

Read-out in test [7]: urokinase plasminogen activator (uPA), PLAU (gene 5328)
The test is described as follows: BSK_BE3C_uPA: BioMAP Diversity Plus: BE3C Assay for urokinase plasminogen activator (uPA) Biomarker Activity (AID 2283038).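 For outcome: uPA protein level quantified by ELISA in cell cultures; uPA read one day after compound addition.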 The settings on record: primary human bronchial epithelial cells; actives raise or lower the signal. In short, it runs like this:
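Bronchial epithelial cells (human, primary); chemical 24 h; uPA by ELISA; bidirectional fit vs DMSO. SRB (0.1%, after 10% TCA fixation, 560 nm) in parallel cultures for cytotoxicity.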

Read-out in test [8]: Urokinase-type plasminogen activator receptor (uPAR), PLAUR (gene 5329)
The test is described as follows: BSK_BE3C_uPAR: BioMAP Diversity Plus: BE3C Assay for Urokinase-type plasminogen activator receptor (uPAR) Biomarker Activity (AID 2283039).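 For outcome: uPAR protein level measured by ELISA on the cells; cells exposed to compound for one day before measurement.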 The settings on record: primary human bronchial epithelial cells; actives raise or lower the signal. In short, it runs like this:
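ELISA readout of uPAR on human lung primary bronchial epithelial cells, 24 h post-dosing. Bidirectional curve fit relative to DMSO vehicle baseline; gain or loss of signal both scored.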

Read-out in test [9]: Interleukin-6 (IL6), IL6 (gene 3569)
The test is described as follows: BSK_CASM3C_IL6: BioMAP Diversity Plus: CASM3C Assay for Interleukin-6 (IL6) Biomarker Activity for (AID 2283040). Conditions: primary human coronary artery smooth muscle cells; actives raise or lower the signal.

Read-out in test [10]: Tissue plasminogen activator (tPA), PLAT (gene 5327)
The test is described as follows: BSK_BE3C_tPA: BioMAP Diversity Plus: BE3C Assay for Tissue plasminogen activator (tPA) Biomarker Activity (AID 2283041).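 For outcome: tPA level quantified by ELISA one day after compound addition.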 Conditions: primary human bronchial epithelial cells; actives raise or lower the signal. The procedure, abridged:
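ELISA read-out of tPA on human primary bronchial epithelial cells, 24 h post-dosing; bidirectional fit vs DMSO negative control/baseline.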

For the compound `O=S(=O)(O)C(F)(F)C(F)(F)C(F)(F)C(F)(F)F`, the result in test [1], in [2], in test [3], in test [4], in test [5] and in test [6] was inactive. The result in test [7], in test [8], in test [9] and in test [10] was inactive.
On to `CN(C)c1nc(=O)n(C2CCCCC2)c(=O)n1C`, for which the outcome in [1], in test [2], in test [3], in [4], in test [5] and in [6] was inactive. Also, the outcome in test [7], in test [8], in test [9] and in test [10] was inactive.
In the case of `Clc1ccc(C(c2ccccc2Cl)C(Cl)(Cl)Cl)cc1` (stereo not drawn), the outcome in test [1], in test [3], in test [4], in test [5], in test [6] and in test [7] was inactive. The result in test [8], in test [9] and in test [10] was inactive.
Turning to `ClC1=C(Cl)[C@]2(Cl)[C@@H]3[C@@H](Cl)[C@H]4O[C@H]4[C@@H]3C1(Cl)C2(Cl)Cl`, the result in test [1], in test [2], in [3], in test [4], in test [5] and in test [6] was inactive. For the same compound, the result in test [7], in test [8], in [9] and in test [10] was inactive.
The term AC50 denotes the midpoint of the concentration-response curve, whichever way the signal moves. Turning to `CCC(C)(c1ccc(O)cc1)c1ccc(O)cc1`, the AC50 in test [1] was 24.5 µM (active); in test [3], 28.9 µM (active); in test [7], 4.96 µM (active). For the same compound, the outcome in [4], in test [5], in test [6], in test [8], in test [9] and in test [10] was inactive.
For the compound `Oc1ccc(C(c2ccc(O)cc2)(C(F)(F)F)C(F)(F)F)cc1`, the AC50 is 20.1 µM (active) in test [1]; 29.3 µM (active) in [2]; 24.1 µM (active) in test [3]; 37.3 µM (active) in test [4]; 28.5 µM (active) in test [5]; 21.4 µM (active) in [6]. The results for the AC50 in test [7], in test [8] and in test [10] were 38.2 µM (active), 38.1 µM (active) and 21.8 µM (active), respectively. For the same compound, in test [9], the outcome was inactive.
For the compound `Cc1ccccc1[N+](=O)[O-]`, the outcome in test [1], in test [2], in [3], in test [4], in test [5] and in test [6] was inactive. The outcome in test [7], in test [8], in test [9] and in test [10] was inactive.
Take `Cc1ccccc1O`: the result in test [1], in test [2], in test [3], in [4], in test [5] and in test [6] was inactive. Moreover, the result in test [7], in test [8], in test [9] and in test [10] was inactive.
As to `C=CC(=O)NCNC(=O)C=C`, the result in test [1], in test [2], in test [3], in test [4], in test [5] and in [6] was inactive. Moreover, the outcome in test [7], in [8], in test [9] and in [10] was inactive.
In the case of `O=NN(c1ccccc1)c1ccccc1`, the result in test [1], in test [2], in test [3], in test [4], in test [5] and in test [6] was inactive. Also, the result in [7], in [8], in test [9] and in test [10] was inactive.
For the compound `CCOCCOC(C)=O`, the outcome in test [1], in test [2], in test [3], in test [4], in test [5] and in [6] was inactive. The result in test [7], in test [8], in [9] and in test [10] was inactive.
In the case of `Cc1cc(-c2ccc(N)c(C)c2)ccc1N`, the outcome in test [1], in test [2], in [3], in test [4], in test [5] and in test [6] was inactive. Further, the outcome in test [7], in test [8], in test [9] and in test [10] was inactive.
In the case of `C1CC2OC2CC1C1CO1` (stereo not drawn), the outcome in test [1], in test [2], in test [3], in test [4], in test [5] and in test [6] was inactive. For the same compound, the result in test [7], in test [8], in test [9] and in test [10] was inactive.
On to `Sc1ccccc1`, for which the result in [1], in [2], in [3], in test [4], in test [5] and in test [6] was inactive. Further, the result in [7], in test [8], in test [9] and in test [10] was inactive.
Consider `Cc1cccc(C)c1N`, for which the result in [1], in [2], in test [3], in test [4], in [5] and in test [6] was inactive. The result in test [7], in test [8], in test [9] and in test [10] was inactive.
Consider `CO/C=C(/C(=O)OC)c1ccccc1COc1cccc(C(F)(F)F)n1`, for which the outcome in test [1], in [4], in test [5], in test [6], in test [7] and in test [8] was inactive. Moreover, the result in [10] was inactive. Moreover, the AC50 is 4.02 µM (active) in test [2], 3.97 µM (active) in test [3] and 5.93 µM (active) in test [9].
